Test results from PubChem BioAssay (Tox21).
Records with an inconclusive call do not appear. The source made the active and inactive calls. Unless noted, the call rests on the fitted dose curve.

Tests used:
[1] = Nuclear factor erythroid 2-related factor 2/antioxidant responsive element (Nrf2/ARE) small molecule agonists: qHTS cell viability counter screen in human keratinocytes (AID 1919968; active means well fitted cell-killing curve with a large enough effect in the repeat runs; further: nearly all actives have a fitted effect of over 55% in size)
Procedure, shortened: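 Stably transfected HaCaT (KeratinoSens), 1,500/well. Test agents in DMSO were applied for 23 h, 37 C/5% CO2. CellTiter-Fluor was incubated 1 h before the fluorescence read.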

[2] = Nuclear factor erythroid 2-related factor 2/antioxidant responsive element (Nrf2/ARE) small molecule agonists: luciferase reporter gene qHTS assay in human keratinocytes (AID 1919969); further: nearly all actives have a fitted effect of over 35% in size
[3] = target: Gonadotropin-releasing hormone receptor (Homo sapiens) (UniProt P30968); experiment: Human gonadotropin-releasing hormone receptor (GnRHR) small molecule agonists, calcium flux assay in GnRHR-HEK293 cells (AID 1920063); further: nearly all actives have a fitted effect of over 35% in size
Procedure, shortened: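 Stable human GnRHR HEK293 line. 18 h plating, then calcium dye for 1 h at 37 C. Agonist-mode compound addition from DMSO stocks; fluorescence monitored 3 min.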

[4] = p53 small molecule agonists, cell-based qHTS assay with human liver microsomes (AID 1963577);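 further: p53 response element beta-lactamase reporter cells with liver microsomes plus NADPH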
Procedure, shortened: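 HLM-supplemented p53RE-bla reporter assay: 16 h compound exposure at 37 C, microsomes and NADPH each 0.5 mg/mL final, read by fluorescence intensity.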

[5] = p53 small molecule agonists, cell-based qHTS assay with rat liver microsomes (AID 1963578)
Procedure, shortened: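 Quantitative HTS of the Tox21 10K library: p53RE-bla cells, rat liver microsomes plus NADPH at 0.5 mg/mL final each, 16 h at 37 C, beta-lactamase fluorescence detection.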

[6] = p53 small molecule agonists, cell-based qHTS assay with human liver microsomes: qHTS cell viability counter screen (AID 1963579); further: nearly all actives have a fitted effect of over 45% in size
Procedure, shortened: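 Viability of p53RE-bla cells is measured as CellTiter-Glo luminescence following a 16 h, 37 C incubation with compound, liver microsomes from human donors and NADPH.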

[7] = p53 small molecule agonists, cell-based qHTS assay with rat liver microsomes: qHTS cell viability counter screen (AID 1963580); further: nearly all actives have a fitted effect of over 45% in size
Procedure, shortened: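 Cytotoxicity counter screen: intracellular ATP measured by CellTiter-Glo luminescence in the same wells as the beta-lactamase reporter read, on HCT-116 p53RE-bla cells exposed 16 h at 37 C to compounds with rat liver microsomes and NADPH, each 0.5 mg/mL final.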

[8] = p53 small molecule agonists, cell-based qHTS assay (AID 1963582; active means well fitted activation curve with a large enough effect in the signal ratio in the repeat runs, not every such curve was filed as active; the % refers to the signal ratio)
Procedure, shortened: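 Measured: fluorescence from cleaved LiveBLAzer substrate. System: p53RE-bla cells, 16 h compound treatment at 37 C, 2 h substrate step at room temperature.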

[9] = target: 5-hydroxytryptamine receptor 2A (Homo sapiens) (UniProt P28223); experiment: 5-hydroxytryptamine receptor 2A (HTR2A) small molecule antagonists, cell-based qHTS assay (AID 1963586); further: nearly all actives have a fitted effect of over 45% in size
Procedure, shortened: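 CHO cells stably expressing human HTR2A were plated for 18 h at 37 C, then loaded with calcium dye for 1 h. Compounds were preincubated 5 min at room temperature before DOI (4 nM solution) was added. Kinetic fluorescence was read for 3 min.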

[10] = target: 5-hydroxytryptamine receptor 2A (Homo sapiens) (UniProt P28223); experiment: 5-hydroxytryptamine receptor 2A (HTR2A) small molecule agonists, cell-based qHTS assay (AID 1963587); further: nearly all actives have a fitted effect of over 30% in size
Procedure, shortened: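 CHO cells stably expressing human HTR2A, plated 18 h, loaded with calcium dye 1 h at 37 C. Agonist mode: compounds added and intracellular calcium fluorescence recorded kinetically for 2 min at 1 sec intervals.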

[11] = target: Muscarinic acetylcholine receptor M1 (Homo sapiens) (UniProt P11229); experiment: Cholinergic receptor muscarinic 1 (CHRM1) small molecule antagonists, cell-based qHTS assay (AID 1963588); further: nearly all actives have a fitted effect of over 40% in size
Procedure, shortened: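 Compounds were tested at 15 concentrations in three independent runs. Dye-loaded CHRM1-CHO cells were exposed 5 min at room temperature before stimulation by acetylcholine added at 50nM. Intracellular calcium was read kinetically on FDSS for 3 min.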

[12] = target: Muscarinic acetylcholine receptor M1 (Homo sapiens) (UniProt P11229); experiment: Cholinergic receptor muscarinic 1 (CHRM1) small molecule agonists, cell-based qHTS assay (AID 1963589); further: nearly all actives have a fitted effect of over 35% in size
Procedure, shortened: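 Kinetic fluorescence (1 s intervals) of calcium-sensitive dye in human M1 CHO cells after compound addition; cells pre-incubated 18 h at 37 C/5% CO2 and dye-loaded 1 h.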

[13] = cAMP Responsive Elements (CRE) small molecule agonists, cell-based qHTS assay (AID 1963590)
Procedure, shortened: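 Test agents in DMSO were incubated 3 h at 37 C/5% CO2 with CRE-bla HEK 293T cells seeded 18 h earlier; LiveBLAzer B/G FRET substrate was added and read after 2 h at room temperature.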

[14] = target: Beta-2 adrenergic receptor (Homo sapiens) (UniProt P07550); experiment: Adrenergic beta2 receptor (ADRB2) small molecule antagonists, cell-based qHTS assay (AID 1963592); further: series mostly up to about 92 µM; nearly all actives have a fitted effect of over 50% in size
Procedure, shortened: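 Assay format: CHO-ADRB2 cells, 18-20hr seeding at 37C/5% CO2, then compound plus 1nM isoproterenol agonist mix for 0.5hr RT. Homogeneous time-resolved fluorescence cAMP detection after 1hr, expressed as 665/615 nm ratio.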

[15] = target: D(2) dopamine receptor (Homo sapiens) (UniProt P14416); experiment: Dopamine D2 receptor (DRD2) small molecule agonists, cell-based qHTS assay (AID 1963594); further: nearly all actives have a fitted effect of over 35% in size
Procedure, shortened: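 HEK293 cells stably expressing human DRD2, pre-treated with PDE inhibitor Ro20-1724 (0.1 mM final) and compound 10 min at room temperature, then stimulated with NKH477 (200nM […]) for 30 min. cAMP read by HTRF (665/620 nm).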

[16] = target: D(2) dopamine receptor (Homo sapiens) (UniProt P14416); experiment: Dopamine D2 receptor (DRD2) small molecule antagonists, cell-based qHTS assay (AID 1963595; active means well fitted inhibition curve with a large enough effect in the signal ratio in the repeat runs, with a control signal flat; the % refers to the signal ratio)
Procedure, shortened: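 Antagonist mode in DRD2-HEK293 cells: after compound addition with 0.1 mM Ro20-1724, cells received quinpirole (12 nM) and NKH477 (200 nM) for 30 min at room temperature; HTRF cAMP read after 1 h detection.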

[17] = G protein-coupled receptor (GPCR) small molecule agonists, calcium flux assay: HEK293 wild type cell line counter screen (AID 1920065)
Procedure, shortened: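 Following 18 h incubation at 37 C/5% CO2, plates got calcium dye for 1 h; compounds, ATP or DMSO were then pinned in and fluorescence followed kinetically (480/540 nm).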

[18] = p53 small molecule agonists, cell-based qHTS assay: qHTS cell viability counter screen (AID 1963581); further: nearly all actives have a fitted effect of over 45% in size
Procedure, shortened: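 qHTS counter screen: 16 h compound exposure at 37 C of p53RE-bla HCT-116 cells (4,000 per well, seeded 5 h prior), cell viability by ATP luminescence.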

[19] = cAMP Responsive Elements (CRE) small molecule antagonists, cell-based qHTS assay (AID 1963591; active means well fitted inhibition curve with a large enough effect in the signal ratio in the repeat runs, not every such curve was filed as active; the % refers to the signal ratio)
Procedure, shortened: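 Reporter line CRE-bla HEK 293T in dialyzed-FBS DMEM; cells preincubated 18 h, treated 3 h with compound plus NKH477 (0.25 uM final); LiveBLAzer FRET, 2 h RT.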

[20] = target: Beta-2 adrenergic receptor (Homo sapiens) (UniProt P07550); experiment: Adrenergic beta2 receptor (ADRB2) small molecule agonists, cell-based qHTS assay (AID 1963593);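 further: CHO cells stably overexpressing human ADRB2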
Procedure, shortened: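 CHO cells stably over-expressing ADRB2 were plated overnight at 37C, then dosed with compounds plus a stimulation mix containing 100uM IBMX and 25uM Ro-20-1724 for 0.5hr at room temperature. cAMP was measured by HTRF competition, 1hr.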

Measured: Potency

Beta-2 adrenergic receptor (Homo sapiens), sequence (P07550 whole entry, looked up): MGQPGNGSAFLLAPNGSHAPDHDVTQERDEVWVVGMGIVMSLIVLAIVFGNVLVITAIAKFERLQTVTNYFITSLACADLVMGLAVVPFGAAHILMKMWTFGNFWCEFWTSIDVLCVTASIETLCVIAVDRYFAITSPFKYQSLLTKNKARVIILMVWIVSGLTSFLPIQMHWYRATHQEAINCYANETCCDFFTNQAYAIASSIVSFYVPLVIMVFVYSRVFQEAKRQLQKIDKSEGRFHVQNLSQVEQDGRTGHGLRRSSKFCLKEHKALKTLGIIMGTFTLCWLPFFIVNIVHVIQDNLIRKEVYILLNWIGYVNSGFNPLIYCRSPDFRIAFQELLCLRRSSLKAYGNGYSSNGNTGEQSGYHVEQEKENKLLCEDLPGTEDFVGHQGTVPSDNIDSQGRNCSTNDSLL
D(2) dopamine receptor (Homo sapiens), sequence (P14416 whole entry, looked up): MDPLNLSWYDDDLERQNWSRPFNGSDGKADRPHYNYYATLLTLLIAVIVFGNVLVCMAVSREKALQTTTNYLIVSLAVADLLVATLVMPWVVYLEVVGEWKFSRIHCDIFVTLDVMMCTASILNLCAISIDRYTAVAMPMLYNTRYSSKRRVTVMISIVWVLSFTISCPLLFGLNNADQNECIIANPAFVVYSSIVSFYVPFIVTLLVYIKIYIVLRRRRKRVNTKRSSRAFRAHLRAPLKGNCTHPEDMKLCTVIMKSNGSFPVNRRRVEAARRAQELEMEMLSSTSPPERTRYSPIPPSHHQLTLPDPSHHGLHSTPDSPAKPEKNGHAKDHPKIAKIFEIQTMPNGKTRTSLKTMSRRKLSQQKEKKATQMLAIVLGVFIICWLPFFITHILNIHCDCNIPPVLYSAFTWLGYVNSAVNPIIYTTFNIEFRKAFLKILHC
Muscarinic acetylcholine receptor M1 (Homo sapiens), sequence (P11229 whole entry, looked up): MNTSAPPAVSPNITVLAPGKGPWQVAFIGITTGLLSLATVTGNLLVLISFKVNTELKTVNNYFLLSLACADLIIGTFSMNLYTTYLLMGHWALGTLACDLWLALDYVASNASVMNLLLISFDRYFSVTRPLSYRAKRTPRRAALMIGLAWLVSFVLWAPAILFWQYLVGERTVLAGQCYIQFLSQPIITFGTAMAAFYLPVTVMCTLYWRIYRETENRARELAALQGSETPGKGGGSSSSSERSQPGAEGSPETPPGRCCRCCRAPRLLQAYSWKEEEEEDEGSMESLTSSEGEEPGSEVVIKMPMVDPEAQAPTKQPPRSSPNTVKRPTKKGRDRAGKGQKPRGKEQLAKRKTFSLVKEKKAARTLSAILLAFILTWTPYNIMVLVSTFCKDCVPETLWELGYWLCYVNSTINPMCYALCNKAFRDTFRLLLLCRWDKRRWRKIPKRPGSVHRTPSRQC
5-hydroxytryptamine receptor 2A (Homo sapiens), sequence (P28223 whole entry, looked up): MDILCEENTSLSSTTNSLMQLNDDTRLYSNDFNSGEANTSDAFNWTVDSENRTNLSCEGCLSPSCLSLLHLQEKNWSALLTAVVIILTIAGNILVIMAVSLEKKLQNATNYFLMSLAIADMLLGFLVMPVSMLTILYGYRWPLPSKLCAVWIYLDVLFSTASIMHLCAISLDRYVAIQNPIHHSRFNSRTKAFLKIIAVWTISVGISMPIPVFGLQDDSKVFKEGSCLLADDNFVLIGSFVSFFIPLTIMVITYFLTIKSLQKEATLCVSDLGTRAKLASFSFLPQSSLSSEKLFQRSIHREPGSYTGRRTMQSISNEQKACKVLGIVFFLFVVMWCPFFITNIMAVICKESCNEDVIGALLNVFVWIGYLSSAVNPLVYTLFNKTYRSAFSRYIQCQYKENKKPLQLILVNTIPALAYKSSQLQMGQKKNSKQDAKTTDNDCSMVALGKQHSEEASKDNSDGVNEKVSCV
Gonadotropin-releasing hormone receptor (Homo sapiens), sequence (P30968 whole entry, looked up): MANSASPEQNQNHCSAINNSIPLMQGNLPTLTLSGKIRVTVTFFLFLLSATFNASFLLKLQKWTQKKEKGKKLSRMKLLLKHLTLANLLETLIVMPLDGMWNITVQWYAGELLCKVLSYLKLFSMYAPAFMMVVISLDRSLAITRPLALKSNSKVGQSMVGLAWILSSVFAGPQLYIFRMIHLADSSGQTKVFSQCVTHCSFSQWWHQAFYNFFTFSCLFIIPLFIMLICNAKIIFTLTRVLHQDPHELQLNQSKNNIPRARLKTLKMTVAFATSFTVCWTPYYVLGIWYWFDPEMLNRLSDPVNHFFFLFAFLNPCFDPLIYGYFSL

CC(=O)N(O)CCCCCNC(=O)CCC(=O)N(O)CCCCCNC(=O)CCC(=O)N(O)CCCCCN
inactive: [1] | [2] | [3] | [4] | [5] | [6] | [7] | [8] | [9] | [10] | [11] | [12] | [13] | [14] | [15] | [16]

CCN[C@H]1CN(CCCOC)S(=O)(=O)c2sc(S(N)(=O)=O)cc21
inactive: [1] | [2] | [3] | [17] | [4] | [5] | [6] | [7] | [18] | [8] | [9] | [10] | [11] | [12] | [13] | [19] | [14] | [20] | [16]

COc1ccccc1C=O
inactive: [1] | [2] | [3] | [17] | [4] | [5] | [6] | [7] | [18] | [8] | [9] | [10] | [11] | [12] | [13] | [19] | [14] | [20] | [15] | [16]

CC(C)CCCC(C)N (stereo unspecified)
inactive: [1] | [2] | [3] | [17] | [4] | [5] | [6] | [7] | [18] | [8] | [9] | [10] | [11] | [12] | [13] | [14]

Oc1cc(O)c2c(c1)O[C@H](c1ccc(O)c(O)c1)[C@H](O)C2
inactive: [1] | [2] | [3] | [17] | [4] | [5] | [6] | [7] | [18] | [8] | [9] | [10] | [11] | [12] | [13] | [19] | [14] | [20] | [15] | [16]

COc1cccc(OC)c1C(=O)N[C@@H]1C(=O)N2[C@@H]1SC(C)(C)[C@@H]2C(=O)O
inactive: [1] | [2] | [3] | [17] | [4] | [5] | [6] | [7] | [18] | [8] | [9] | [11] | [12] | [13] | [19] | [14] | [20] | [15]

CC(=O)c1ccccc1N
inactive: [1] | [2] | [3] | [17] | [4] | [5] | [6] | [7] | [18] | [8] | [9] | [10] | [13] | [19] | [14] | [20] | [15]
